Shown are actives, neighbours in structure and some others; about 9.2% of the full set was active somewhere.
KDM4E inh = JMJD2E (human) inhibition; B2RXH2; JMJD2E catalytic domain, FDH-coupled NADH fluorescence (FDH is formaldehyde dehydrogenase); Potency, µM (titrated, usually from 57.1 µM), for the others: top-dose activity change, negative = inhibition, actives largely listed as inhibitors; 230,000 compounds, 1.6% hits;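 further: 0% = wells with enzyme and -100% = buffer wells without enzyme; nearly all actives have a fitted effect of over 50% in size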
Target sequence (B2RXH2 1-337 limits assumed): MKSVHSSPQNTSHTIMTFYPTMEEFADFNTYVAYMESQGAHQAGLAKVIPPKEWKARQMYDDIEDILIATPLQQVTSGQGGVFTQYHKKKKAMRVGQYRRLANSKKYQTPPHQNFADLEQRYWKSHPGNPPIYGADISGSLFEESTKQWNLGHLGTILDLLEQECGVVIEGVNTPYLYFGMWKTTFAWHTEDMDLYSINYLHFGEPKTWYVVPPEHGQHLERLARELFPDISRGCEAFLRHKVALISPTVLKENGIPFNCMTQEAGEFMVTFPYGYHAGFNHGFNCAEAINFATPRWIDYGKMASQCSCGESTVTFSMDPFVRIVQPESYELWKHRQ
HttQ103 aggreg = inhibitors of mutant huntingtin aggregate formation in PC12 cells; 220,000 compounds, 1.1% hits; PC12 HttQ103-GFP aggregates, Acumen cytometry, 40 h; Potency, µM (highest dose often 46.1 µM), inactives show at the highest dose activity change, negative = inhibition, most hits filed as inhibitors; AID 1688; active means well fitted curve in the direction sought with a large enough effect; inconclusive means small, poorly fitted or top-dose-only effect, or another doubt; inactive means no such curve, though single readings can be large; an effect the other way counts as inactive or inconclusive; further: on the % scale 0 is the no-effect control and ±100 the full control effect; nearly all actives have a fitted effect of over 60% in size
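PC12 cells with ecdysone-inducible HTT exon1 Q103-GFP, induced by 100 nM tebufenozide, given compounds in a concentration series. GFP aggregates (1–25 um, 6 SD above background) counted in lysates by laser-scanning cytometry, 488 nm excitation.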
Lamin A splicing = LMNA splicing modulation; HeLa LMNA splicing GFP/RFP minigene ratio, 48 h; Potency, µM (top dose mostly 46.1 µM), for the others: top-dose ratio change, negative = inhibition, hits mostly inhibitors; 200,000 compounds, 0.01% hits; active means well fitted inhibition curve with a large enough effect in the signal ratio, with a control signal flat, not every such curve was filed as active; inconclusive means small, poorly fitted or top-dose-only effect, or effect the other way, or a change in a side signal; the % refers to the signal ratio; further: on the % scale 0 is the no-effect control and ±100 the full control effect
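S3 HeLa cells stably expressing lamin A-EGFP splicing minigene plus DsRed2, 600 cells/well, 48 h compound exposure at 37C. Laser-scanning cytometry; analysed as GFP (500-530 nm)/RFP (575-640 nm) total intensity ratio; 0.5% DMSO vehicle.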
ALDH1A1 block = inhibitors of human aldehyde dehydrogenase 1A1. P00352. Purified ALDH1A1, NADH fluorescence, propionaldehyde substrate. Potency, µM (top dose mostly 75.3 µM), for the others: top-dose activity, negative = inhibition, most hits filed as inhibitors. 220,000 compounds, 7.3% hits. AID 1030;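 further: plate controls were no enzyme wells and a reference inhibitor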
HPGD inh = blocks human HPGD enzyme activity; P15428; purified HPGD, NADH fluorescence kinetic, PGE2 substrate; Potency, µM, without a hit: top-dose activity change, negative = inhibition, most hits filed as inhibitors; 150,000 compounds, 4.3% hits; AID 894; further: on the % scale 0 is the no-effect control and ±100 the full control effect
Target sequence (P15428 whole entry, looked up): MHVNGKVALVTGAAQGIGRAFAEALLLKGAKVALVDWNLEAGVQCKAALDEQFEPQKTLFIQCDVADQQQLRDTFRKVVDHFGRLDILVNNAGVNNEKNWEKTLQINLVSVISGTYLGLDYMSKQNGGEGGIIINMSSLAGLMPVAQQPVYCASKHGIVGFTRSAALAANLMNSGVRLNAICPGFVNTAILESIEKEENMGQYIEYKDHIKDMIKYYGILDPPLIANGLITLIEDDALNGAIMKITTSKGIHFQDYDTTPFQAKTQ
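NADH formation kinetics: reaction with 30 uM PGE2 and 1 mM NAD+ (final), 20 nM enzyme, Tris-HCl pH 8 with Tween 20, after 15 min compound preincubation at room temperature. Fluorescence change, last versus first of five reads.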
HTT cytoprotect = cytoprotection in Huntington HTT-Q103 PC12 cell model; PC12 HTT-Q103 induced, cytoprotection, ATP luminescence, 40 h; Potency, µM (top dose mostly 56.4 µM), for inactives: cytoprotection (ATP increase), hits mostly activators; 230,000 compounds, 0.14% hits; AID 1471; active means well fitted curve in the direction sought with a large enough effect; inconclusive means small, poorly fitted or top-dose-only effect, or another doubt; inactive means no such curve, though single readings can be large; an effect the other way counts as inactive or inconclusive; further: % of control where 0% means no effect; nearly all actives have a fitted effect of over 45% in size
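ATP quantification (ATPlite) reports survival of PC12 cells in which tebufenozide, 100 nM final, switches on Htt exon 1 with 103 glutamines linked to GFP; compounds are titrated.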
* hit, by the source's call; ? = inconclusive; . = no result given; [ ] = another dose, or the depositor's remark. Unless noted, the call rests on the fitted dose curve; in most records, active means well fitted inhibition curve with a large enough effect (not every such curve was filed as active); inconclusive means small, poorly fitted or top-dose-only effect, or another doubt; inactive means no such curve, though single readings can be large or run the other way. Potency means the concentration at half of the fitted maximal effect.

SMILES	KDM4E inh	HttQ103 aggreg	Lamin A splicing	ALDH1A1 block	HPGD inh	HTT cytoprotect
Cc1n[nH]c(=S)n1/N=C/c1ccc(-c2ccccc2[N+](=O)[O-])o1	-23.8%	-28.5%	-16.5%	14.1µM*	14.1µM*	-26.9%
C[N+]12CCCCC1C(COC(=O)c1ccc3c(c1)OCO3)CCC2 (stereo unspecified)	22.4µM*	-8.2%	?	?	-1.2%	-0.2%
O=C(CN1C(=O)COc2ccccc21)N1CCc2ccccc2C1	-8.2%	2.5%	-1.8%	3.2%	-12.9%	28.9%[1.9 µM]
COc1cc(OC)c(N(C)C(=O)c2sc3nc4n(c(=O)c3c2C)CCCC4)cc1Cl	.	.	-5.0%[46 µM]	.	.	.
Cc1nn(-c2ccc(N3CCCC3)nn2)c(C)c1CCC(=O)NCc1ccccc1F	.	.	10.7%[46 µM]	.	.	.
COC(=O)C1(Cc2ccccc2)C=C2C(=C(c3ccccc3)C(=O)C2C)CN1 (stereo unspecified)	-26.8%	.	.	25.1µM*	10µM*	-80.9%
COC(=O)N1C2=C(c3ccccc3[C@@H]1CC(=O)Nc1ccc(Br)cc1)[C@@H]1C(=O)N(c3ccccc3)C(=O)[C@@H]1[C@H](C)C2	-1.1%[11.4 µM]	.	-13.3%[9.22 µM]	?	-13.4%	-11.2%[10 µM]
CCc1nc(N2CCCCC2)c2oc3ccccc3c2n1	-29.1%	-19.2%	?	12.6µM*	-11.9%	-35.8%
Cc1sc(NC(=O)C2CCCCC2)c(C#N)c1-c1ccccc1	-9.4%	18.4%	-9.2%	?	-19.2%	-9.0%
COc1ccc(/C(N)=N/OC(=O)c2ccco2)cc1	-1.9%	24.6%	-2.9%[46 µM]	0.0%	.	-128.6%
Cc1ccc(C2(CCNS(=O)(=O)c3ccc(C)cc3)CCOC(C(C)C)C2)cc1 (stereo unspecified)	-2.6%	-8.2%	?	?	-7.4%	12.9%[10 µM]
COc1ccc(-n2c(=O)c(CCc3ccccc3)nc3cnc(N4CCNCC4)nc32)cc1	.	.	.	?	?	-60.5%
O=C(OC[C@@H]1CCCN2CCCC[C@H]12)c1cc2ccccc2oc1=O	?	-3.0%	15.6%	-13.7%	-15.4%	.
COc1ccc(S(=O)(=O)Nc2cc(C)c(O)c(S(=O)(=O)c3ccccc3)c2)cc1	2.6%	-27.1%	2.6%	?	-2.3%	-19.9%
COCCOC(=O)C1=C(C)NC(=S)NC1c1cccs1 (stereo unspecified)	-16.4%	0.8%[9.22 µM]	9.5%[46 µM]	22.4µM*	.	2.0%[10 µM]
CCS(=O)(=O)c1ccc(OC)c(N=Nc2ccc(O)c3ncccc23)c1	17.8µM*	7.94µM*	.	-6.9%	.	-177.4%
COc1cc(/C=N\NC(=O)CNC(=O)C(c2ccccc2)c2ccccc2)ccc1O	-22.7%	16.6%[9.22 µM]	.	.	.	8.7%[10 µM]
CCn1c(=O)cc(SCC(=O)NCc2ccc(C)o2)c2ccccc21	-3.1%	-2.7%	-14.1%	-7.6%	28.2µM*	-50.8%
NC(N)=NCCCC(=O)O	.	.	.	0.5%[13.5 µM]	-2.1%	11.4%[10 µM]
CC1=C(C(=O)Nc2ccc(C)cc2C)C(c2sccc2C)n2ncnc2N1 (stereo unspecified)	.	.	-2.2%[46 µM]	.	.	.
CN(C)Cc1ccccc1-c1cc(NCc2cccs2)ncn1	.	.	1.4%	8.1%	.	16.0%
O=c1[nH]c(=O)n(Cc2ccccc2)c2nc(-c3ccco3)cc(C(F)(F)F)c12	?	3.7%	?	?	?	-27.2%
N#CC1=C(S)N(c2ccccc2)C(c2ccc(-c3cccc(Cl)c3)o2)NC1=O (stereo unspecified)	-21.7%	?	-0.5%	?	31.6µM*	-1.1%[10 µM]
CCCCc1c(CCC)c(=N)c2ccccc2n1C	?	8.91µM*	14.7%	-5.4%	-22.1%	-3.5%[10 µM]
CCc1nc(N[C@H](C(=O)O)C(C)C)c2oc3ccccc3c2n1	-5.8%	-14.0%[9.22 µM]	.	0.794µM*	.	2.8%[10 µM]
O=C(ONC1=NCCCCC1)c1ccc(Cl)cc1	5.2%	1.9%	21.3%	4.9%	-3.5%	15.8%
Oc1cc2c(cc1O)C(c1ccccc1)CNCC2 (stereo unspecified)	20µM*	.	-28.5%	?	?	?
Cc1cc(C)c2c(=O)c(C#N)coc2c1	-3.1%	5.1%[9.22 µM]	.	10µM*	.	11.7%[10 µM]

Bioassay records (PubChem BioAssay)
